# Results as given in the supplement of paper PMC8728848.
# Shown is part of a subset that was picked to be rich in the strongest signals.
# B1: SalT (Orysata sativa) (protein)
# chain: MTLVKIGLWGGNGGSAQDISVPPKKLLGVTIYSSDAIRSIAFNYIGVDGQEYAIGPWGGGEGTSTEIKLGSSEHIKEISGTHGPVYDLADIVTYLKIVTSANNTYEAGVPNGKEFSIPLQDSGHVVGFFGRSGTLIDAIGIYVHPILEQKLISEEDLNSAVDHHHHHH
# What was measured:
# Assay in all cases: glycan array binding signal (z-score within array); higher = stronger binding
# Settings in all cases: glycan notation: IUPAC condensed, linker removed
# Fuc(a1-2)Gal(b1-3)GalNAc = molecular target: Fuc(a1-2)Gal(b1-3)GalNAc
# In short: (§1)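 From the Consortium for Functional Glycomics database, 3228 arrays were curated, keeping only those whose protein sequence was available. Binding is given as a within-array Z-score averaged across arrays sharing a protein sequence and across linkers. Negative Z-scores can be read as non-binding.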
# [1] = molecular target: Fuc(a1-2)Gal(b1-3)GalNAc(a1-3)[Fuc(a1-2)]Gal(b1-4)Glc
# In short: as §1
# [2] = molecular target: Fuc(a1-2)Gal(b1-3)GalNAc(a1-3)[Fuc(a1-2)]Gal(b1-4)GlcNAc
# In short: as §1
# [3] = molecular target: Fuc(a1-2)Gal(b1-3)[Fuc(a1-4)]GlcNAc(b1-3)[Fuc(a1-3)[Gal(b1-4)]GlcNAc(b1-6)]Gal(b1-4)Glc
# In short: as §1
# [4] = molecular target: Fuc(a1-2)Gal(b1-4)GlcNAc(b1-3)GalNAc
# In short: as §1
# [5] = molecular target: Fuc(a1-2)Gal(b1-4)GlcNAc6S
# In short: as §1
# [6] = molecular target: Fuc(a1-2)Gal(b1-4)[Fuc(a1-3)]GlcNAc(b1-3)Gal(b1-4)[Fuc(a1-3)]GlcNAc
# In short: as §1
# [7] = molecular target: Fuc(a1-2)[Gal(a1-3)]Gal(b1-4)Glc
# In short: as §1
# [8] = molecular target: Fuc(a1-2)[Gal(a1-4)]Gal(b1-4)GlcNAc
# In short: as §1
# [9] = molecular target: Fuc(a1-2)[GalNAc(b1-3)]Gal
# In short: as §1
# [10] = molecular target: Fuc(a1-3)[Gal(b1-4)]GlcNAc(b1-3)GalNAc
# In short: as §1
# [11] = molecular target: Fuc(a1-3)[Gal(b1-4)]GlcNAc(b1-6)[Gal(b1-3)GlcNAc(b1-3)]Gal(b1-4)Glc
# In short: as §1
# [12] = molecular target: Fuc(a1-3)[GalNAc(b1-4)]GlcNAc
# In short: as §1
# [13] = molecular target: Gal(a1-4)Gal(b1-3)GlcNAc(b1-2)Man(a1-3)[Gal(a1-4)Gal(b1-3)GlcNAc(b1-2)Man(a1-6)]Man(b1-4)GlcNAc(b1-4)GlcNAc
# In short: as §1
# [14] = molecular target: Gal(b1-3)Gal(b1-4)GlcNAc(b1-2)Man(a1-3)[Gal(b1-3)Gal(b1-4)GlcNAc(b1-2)Man(a1-6)]Man(b1-4)GlcNAc(b1-4)GlcNAc
# In short: as §1
# [15] = molecular target: Gal(b1-3)GlcNAc(b1-2)Man(a1-3)[Gal(b1-3)GlcNAc(b1-2)Man(a1-6)]Man(b1-4)GlcNAc(b1-4)GlcNAc
# In short: as §1
# [16] = molecular target: Gal(b1-4)GlcNAc(b1-2)Man(a1-3)[Gal(b1-4)GlcNAc(b1-2)][GlcNAc(b1-4)]Man(b1-4)GlcNAc(b1-4)GlcNAc
# In short: as §1
# [17] = molecular target: Gal(b1-4)GlcNAc(b1-2)Man(a1-3)[GlcNAc(b1-2)Man(a1-6)]Man(b1-4)GlcNAc(b1-4)GlcNAc
# In short: as §1
# [18] = molecular target: Gal(b1-4)GlcNAc(b1-2)Man(a1-6)[Man(a1-3)]Man(b1-4)GlcNAc(b1-4)GlcNAc
# In short: as §1
# [19] = molecular target: Gal(b1-4)GlcNAc(b1-2)[Gal(b1-4)GlcNAc(b1-6)]Man(a1-6)[Gal(b1-4)GlcNAc(b1-2)Man(a1-3)]Man(b1-4)GlcNAc(b1-4)[Fuc(a1-6)]GlcNAc
# In short: as §1
# [20] = molecular target: Gal(b1-4)GlcNAc(b1-6)GalNAc
# In short: as §1
# [21] = molecular target: Gal3S(b1-4)[Fuc(a1-3)]Glc6S
# In short: as §1
# GalNAc3S(b1-4)GlcNAc = molecular target: GalNAc3S(b1-4)GlcNAc
# In short: as §1
# Glc(b1-4)Glc = molecular target: Glc(b1-4)Glc
# In short: as §1
# [22] = molecular target: GlcNAc(b1-2)Man(a1-3)[GlcNAc(b1-2)Man(a1-6)]Man(b1-4)GlcNAc(b1-4)GlcNAc
# In short: as §1
# [23] = molecular target: GlcNAc(b1-3)[GlcNAc(b1-6)]GalNAc
# In short: as §1
# Kdn(a2-3)Gal(b1-4)Glc = molecular target: Kdn(a2-3)Gal(b1-4)Glc
# In short: as §1
# [24] = molecular target: Man(a1-2)Man(a1-3)[Man(a1-2)Man(a1-6)]Man(a1-6)[Man(a1-2)Man(a1-2)Man(a1-3)]Man
# In short: as §1
# [25] = molecular target: Man(a1-2)Man(a1-6)[Man(a1-3)]Man(a1-6)[Man(a1-2)Man(a1-2)Man(a1-3)]Man
# In short: as §1
# [26] = molecular target: Man(a1-3)[Man(a1-6)]Man(a1-6)[Man(a1-2)Man(a1-3)]Man(b1-4)GlcNAc(b1-4)GlcNAc
# In short: as §1
# [27] = molecular target: Man(a1-3)[Man(a1-6)]Man(a1-6)[Man(a1-3)]Man(b1-4)GlcNAc(b1-4)GlcNAc
# In short: as §1
# [28] = molecular target: Man(a1-3)[Man(a1-6)]Man(b1-4)GlcNAc(b1-4)GlcNAc
# In short: as §1
# [29] = molecular target: Neu5Ac(a2-3)Gal(b1-3)GalNAc(b1-4)[Neu5Ac(a2-3)]Gal(b1-4)Glc
# In short: as §1
# [30] = molecular target: Neu5Ac(a2-3)Gal(b1-4)[Fuc(a1-3)]GlcNAc(b1-3)Gal(b1-4)[Fuc(a1-3)]GlcNAc(b1-3)Gal(b1-4)[Fuc(a1-3)]GlcNAc
# In short: as §1
# Neu5Ac(a2-6)Gal = molecular target: Neu5Ac(a2-6)Gal
# In short: as §1
# [31] = molecular target: Neu5Ac(a2-6)Gal(b1-4)GlcNAc(b1-2)Man(a1-3)[Neu5Ac(a2-6)Gal(b1-4)GlcNAc(b1-2)Man(a1-6)]Man(b1-4)GlcNAc(b1-4)GlcNAc
# In short: as §1
# [32] = molecular target: Neu5Ac(a2-6)Gal(b1-4)GlcNAc(b1-2)Man(a1-3)[Neu5Ac(a2-6)Gal(b1-4)GlcNAc(b1-2)Man(a1-6)]Man(b1-4)GlcNAc(b1-4)[Fuc(a1-6)]GlcNAc
# In short: as §1
# [33] = molecular target: Neu5Ac(a2-6)Gal(b1-4)GlcNAc(b1-2)Man(a1-6)[Man(a1-3)]Man(b1-4)GlcNAc(b1-4)GlcNAc
# In short: as §1
# [34] = molecular target: Neu5Ac(a2-6)Gal(b1-4)GlcNAc(b1-3)GalNAc
# In short: as §1
# Neu5Ac(a2-6)GalNAc = molecular target: Neu5Ac(a2-6)GalNAc
# In short: as §1
# [35] = molecular target: Neu5Ac(a2-6)GalNAc(b1-4)GlcNAc6S
# In short: as §1
binder,measurement,setting,value
B1,glycan array binding signal (z-score),Fuc(a1-2)Gal(b1-3)GalNAc,-0.283
same,glycan array binding signal (z-score),[1],-0.306
same,glycan array binding signal (z-score),[2],-0.31
same,glycan array binding signal (z-score),[3],-0.307
same,glycan array binding signal (z-score),[4],-0.307
same,glycan array binding signal (z-score),[5],-0.308
same,glycan array binding signal (z-score),[6],-0.308
same,glycan array binding signal (z-score),[7],-0.308
same,glycan array binding signal (z-score),[8],-0.309
same,glycan array binding signal (z-score),[9],-0.31
same,glycan array binding signal (z-score),[10],-0.301
same,glycan array binding signal (z-score),[11],-0.31
same,glycan array binding signal (z-score),[12],-0.306
same,glycan array binding signal (z-score),[13],3.59
same,glycan array binding signal (z-score),[14],3.71
same,glycan array binding signal (z-score),[15],3.69
same,glycan array binding signal (z-score),[16],0.03
same,glycan array binding signal (z-score),[17],2.65
same,glycan array binding signal (z-score),[18],4.64
same,glycan array binding signal (z-score),[19],0.799
same,glycan array binding signal (z-score),[20],-0.307
same,glycan array binding signal (z-score),[21],-0.3
same,glycan array binding signal (z-score),GalNAc3S(b1-4)GlcNAc,-0.306
same,glycan array binding signal (z-score),Glc(b1-4)Glc,-0.309
same,glycan array binding signal (z-score),[22],4.06
same,glycan array binding signal (z-score),[23],-0.309
same,glycan array binding signal (z-score),Kdn(a2-3)Gal(b1-4)Glc,-0.306
same,glycan array binding signal (z-score),[24],-0.304
same,glycan array binding signal (z-score),[25],-0.282
same,glycan array binding signal (z-score),[26],5.46
same,glycan array binding signal (z-score),[27],3.62
same,glycan array binding signal (z-score),[28],4.94
same,glycan array binding signal (z-score),[29],-0.304
same,glycan array binding signal (z-score),[30],-0.305
same,glycan array binding signal (z-score),Neu5Ac(a2-6)Gal,-0.305
same,glycan array binding signal (z-score),[31],2.81
same,glycan array binding signal (z-score),[32],0.435
same,glycan array binding signal (z-score),[33],4.96
same,glycan array binding signal (z-score),[34],-0.296
same,glycan array binding signal (z-score),Neu5Ac(a2-6)GalNAc,-0.307
same,glycan array binding signal (z-score),[35],-0.303
